PubChem BioAssay (NCI)
This is part of a sample that, as a whole, favours compounds with a hit. Of some 83,000 tested, about 20% had one in any assay.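 Negative percent growth values reflect cell death: -40 means 40% of the cells present at the start died, and -100 means all died.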 The source made the active and inactive calls. Rule for the calls: active = growth percent below 10; inactive = the rest.

Assays:
Test in all cases: NCI-60 one-dose screen, 48 h (100 = growth as untreated, 0 = no growth, -100 = all killed)
Settings in all cases: 10 µM unless noted
[1] = tested on: SK-MEL-2 melanoma
[2] = tested on: SN12C renal
[3] = tested on: UO-31 renal
[4] = tested on: TK-10 renal
[5] = tested on: CAKI-1 renal
[6] = tested on: CCRF-CEM leukemia
[7] = tested on: MOLT-4 leukemia
[8] = tested on: SR leukemia
[9] = tested on: RPMI-8226 leukemia
[10] = tested on: OVCAR-8 ovarian
[11] = tested on: OVCAR-5 ovarian
[12] = tested on: OVCAR-4 ovarian
[13] = tested on: SK-OV-3 ovarian
[14] = tested on: IGROV1 ovarian
[15] = tested on: OVCAR-3 ovarian
[16] = tested on: HS 578T breast
[17] = tested on: NCI/ADR-RES ovarian
[18] = tested on: ACHN renal
[19] = tested on: A498 renal
[20] = tested on: EKVX NSCLC

Measured: growth

COc1ccc(/C=C\c2nc3ccccc3s2)cc1OP(=O)(O)O
active: [15] 0.859%
inactive: [1] 22.2% | [2] 55.4% | [3] 51.5% | [4] 90.3% | [5] 38.5% | [6] 16.8% | [7] 26.3% | [8] 16.7% | [9] 22.7% | [10] 40.2% | [11] 75.4% | [12] 72.6% | [13] 84.2% | [14] 37.9% | [16] 14.8% | [17] 14.4%

CN(Cc1ccccc1)c1nc(Cl)c(C2CC(c3ccc(Cl)cc3)=Cc3[nH][nH]c(=O)c32)s1 (centres undefined)
inactive: [1] 99.7% | [2] 89.4% | [3] 69.2% | [4] 99.1% | [18] 93.5% | [5] 86.2% | [19] 111% | [6] 106% | [7] 96.3% | [8] 94.2% | [9] 92.5% | [10] 94.5% | [11] 97.5% | [12] 116% | [13] 101% | [14] 88.1% | [15] 95% | [16] 96.4% | [17] 89.6%

O=C(OC(OC(=O)c1cc(Cl)cc(Cl)c1)c1cccc2ccccc12)c1ccccc1 (centres undefined)
inactive: [1] 91.1% | [2] 97.5% | [3] 75.6% | [4] 90.7% | [18] 102% | [19] 84.8% | [6] 93.6% | [7] 103% | [8] 94.5% | [9] 98% | [10] 93.7% | [11] 105% | [12] 103% | [13] 101% | [14] 96.5% | [15] 97.6% | [16] 98.2% | [17] 99.7%

N#Cc1c(NC(=O)c2cccc(Br)c2)sc2c1CCCC2
inactive: [1] 91.9% | [2] 83.9% | [3] 82.3% | [4] 79.2% | [18] 75.6% | [5] 73% | [6] 63.5% | [7] 52.3% | [8] 31.9% | [9] 77.8% | [10] 81.9% | [11] 90.5% | [12] 75.1% | [13] 85.2% | [14] 67.4% | [15] 95% | [16] 80.7% | [17] 76.8%

Cc1cc2cc3cc(C)c(N)cc3[n+](C)c2cc1N
active: [1] -21.9% | [2] 8.73% | [7] 5.32% | [9] -1.31% | [10] 1.23% | [15] 1.65% | [16] 9.56%
inactive: [3] 14% | [4] 16.2% | [18] 28.5% | [5] 52.7% | [6] 18.8% | [11] 46.2% | [12] 10% | [13] 26% | [14] 16.1% | [17] 48.5%

Cc1ccc(O)c(C(=O)O)c1
inactive: [1] 109% | [2] 104% | [3] 94% | [4] 72.7% | [18] 106% | [19] 99.9% | [6] 98.1% | [7] 97.7% | [8] 101% | [9] 103% | [10] 112% | [11] 108% | [12] 122% | [13] 106% | [14] 95.3% | [16] 108% | [17] 111%

O=C1NC(=O)C(=Cc2cn(Cc3ccccn3)c3ccccc23)C(=O)N1
active: [19] -90.4% | [11] -50.9%
inactive: [20] 98% | [2] 102% | [3] 75.5% | [4] 59.8% | [18] 104% | [5] 13.9% | [6] 95.8% | [7] 100% | [8] 93% | [9] 96.1% | [10] 101% | [12] 93.4% | [13] 89.8% | [14] 31.6% | [15] 102% | [16] 94.7% | [17] 100%

Clc1ccc(N2N=C(c3cccc(Nc4ccncc4)c3)CC2c2ccccc2)cc1 (centres undefined)
inactive: [1] 107% | [2] 86.1% | [3] 83.1% | [4] 106% | [18] 94.9% | [5] 76.2% | [19] 84.5% | [6] 96.3% | [7] 89.4% | [8] 51.7% | [9] 92.7% | [10] 94.5% | [11] 90% | [12] 88.9% | [13] 87.6% | [14] 92.9% | [15] 97.1% | [16] 72.7% | [17] 101%

COc1nccnn1
active: [1] -31.3%
inactive: [2] 97.1% | [3] 100% | [4] 93.3% | [18] 100% | [5] 108% | [19] 92.9% | [6] 99.8% | [7] 106% | [9] 70.1% | [10] 111% | [11] 101% | [12] 101% | [13] 110% | [14] 118% | [15] 146% | [16] 86.7% | [17] 101%

CCCCCOc1ccc(/C=N/Nc2cc(C)nc3ccc(Br)cc23)cc1
active: [2] -88.8% | [3] -94.1% | [18] -26.2% | [6] 3.51% | [7] -21.8% | [8] -9.53% | [9] -8.25% | [10] -46.3% | [12] 4.88% | [14] -11.7% | [15] -83.2%
inactive: [1] 105% | [4] 19.1% | [5] 43.6% | [11] 106% | [13] 102% | [16] 85.5% | [17] 63.6%

CCCCN(CCCC)CCc1c(C)cc(C)c(CCN(CCCC)CCCC)c1O
active: [1] 1.41% | [9] 1.92%
inactive: [2] 22.9% | [3] 28.4% | [4] 37.4% | [18] 29.3% | [5] 39.7% | [6] 26.6% | [7] 16.2% | [8] 25.8% | [10] 47.5% | [11] 45.6% | [12] 30.8% | [13] 25.5% | [14] 32.9% | [15] 14.7% | [16] 58.3% | [17] 75.7%

O=C(Nc1cccc(C2=NCCN2)c1)c1ccc(OCCCOc2ccc(C(=O)Nc3cccc(C4=NCCN4)c3)cc2)cc1
active: [1] -47.3% | [9] -3.7% | [14] -40.2% | [15] 5.65%
inactive: [2] 23.6% | [3] 85.7% | [4] 81.5% | [18] 75.3% | [5] 65.1% | [6] 33.5% | [7] 25.4% | [8] 11.9% | [10] 55% | [12] 13.2% | [13] 31.6% | [16] 35.6% | [17] 104%

Cc1c(C2=CCCCC2)c2ccccn2c1C(=O)c1cccc(S(=O)(=O)N2CCOCC2)c1
inactive: [1] 91.8% | [2] 99.8% | [3] 56.8% | [4] 71.5% | [18] 93.4% | [5] 59.6% | [19] 116% | [6] 81.5% | [7] 82.6% | [9] 46.9% | [10] 94.9% | [11] 106% | [12] 52.2% | [13] 92.6% | [14] 75.7% | [15] 73% | [16] 75.8% | [17] 60.5%

Cc1nc2sc(C(=O)Nc3ccccc3)c(N)c2cc1C(=O)c1ccc(C(F)(F)F)cc1
active: [19] 5.8%
inactive: [1] 101% | [2] 99.6% | [3] 90.7% | [4] 104% | [18] 80% | [5] 83.6% | [6] 102% | [7] 108% | [8] 81.9% | [9] 102% | [10] 101% | [11] 97.9% | [12] 87.3% | [13] 69.3% | [14] 101% | [15] 110% | [16] 85.6% | [17] 99%

CCCCCN1C=C/C(=C\C(=O)N(C)c2ccc(Br)cc2)c2ccccc21
inactive: [20] 84.8% | [2] 97.6% | [3] 77.6% | [4] 102% | [18] 113% | [5] 86.7% | [6] 97.9% | [7] 85% | [8] 90.5% | [9] 89.1% | [10] 89.4% | [11] 104% | [12] 84.4% | [13] 96.8% | [14] 96.3% | [15] 98.8% | [16] 98.6% | [17] 100%

C/C(=C(/c1ccccc1)c1ccc(OCC(O)CN2CCOCC2)cc1)c1ccccc1 (centres undefined)
inactive: [20] 96.6% | [2] 88.3% | [3] 73.7% | [4] 94.3% | [18] 98.8% | [5] 80.1% | [19] 91.6% | [6] 80.4% | [7] 61.5% | [8] 47.2% | [9] 75% | [10] 88.5% | [11] 87.2% | [12] 89.3% | [13] 91.3% | [14] 96.2% | [15] 90.4% | [16] 90.8% | [17] 93.2%
